# Most compounds without a hit are left out; they make up all but 7.3% or so of the library.
# SMN2 splice up: SMN2 splice variant enhancement | Potency, µM (highest dose often 46.1 µM), most hits filed as activators | AID 1458 | HEK293 SMN2-luciferase splicing reporter, luminescence, 30-36 h | 210,000 compounds, 2.8% hits; also: nearly all actives have a fitted effect of over 55% in size
#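 HEK293 cells carry an SMN2 minigene-luciferase reporter in which exon 7 inclusion puts luciferase in frame. Cells were seeded at 2000 cells/well, attached for 10-12 hours, then exposed to compounds for 30-36 hours at 37C before ONE-Glo luminescence.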
# Rab9 promoter act: activates the Rab9 promoter; Huh7 Rab9 promoter-luciferase reporter, luminescence, 24 h; Potency, µM (titrated, usually from 9.22 µM), most hits filed as activators; 320,000 compounds, 2.8% hits; AID 485297; also: nearly all actives have a fitted effect of over 60% in size
#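 Measured in stably transfected Huh7 cells bearing a Rab9 promoter–luciferase construct: 24 h compound treatment at 37 °C, followed by luminescence detection.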
# NPC1 promoter act: activates the NPC1 promoter; Huh7 NPC1 promoter luciferase reporter, 24 h; Potency, µM (series often up to 9.22 µM), actives largely listed as activators; 320,000 compounds, 2.4% hits; AID 485313; also: nearly all actives have a fitted effect of over 60% in size
#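 Cells: Huh7 expressing luciferase under the NPC1 promoter, 1500/well. Seeded 2 h, compound added, incubated 24 h at 37 °C. Luciferase reagent, 10 min ambient, then luminescence.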
# FLuc modulator: firefly luciferase modulation, counter-screen for miR-21 project; P08659; purified FLuc, Km substrates, luminescence inhibition; Potency, µM (highest dose often 57.5 µM), most hits filed as inhibitors; 360,000 compounds, 6.9% hits; AID 588342; also: nearly all actives have a fitted effect of over 55% in size
# Target sequence (P08659 whole entry, looked up): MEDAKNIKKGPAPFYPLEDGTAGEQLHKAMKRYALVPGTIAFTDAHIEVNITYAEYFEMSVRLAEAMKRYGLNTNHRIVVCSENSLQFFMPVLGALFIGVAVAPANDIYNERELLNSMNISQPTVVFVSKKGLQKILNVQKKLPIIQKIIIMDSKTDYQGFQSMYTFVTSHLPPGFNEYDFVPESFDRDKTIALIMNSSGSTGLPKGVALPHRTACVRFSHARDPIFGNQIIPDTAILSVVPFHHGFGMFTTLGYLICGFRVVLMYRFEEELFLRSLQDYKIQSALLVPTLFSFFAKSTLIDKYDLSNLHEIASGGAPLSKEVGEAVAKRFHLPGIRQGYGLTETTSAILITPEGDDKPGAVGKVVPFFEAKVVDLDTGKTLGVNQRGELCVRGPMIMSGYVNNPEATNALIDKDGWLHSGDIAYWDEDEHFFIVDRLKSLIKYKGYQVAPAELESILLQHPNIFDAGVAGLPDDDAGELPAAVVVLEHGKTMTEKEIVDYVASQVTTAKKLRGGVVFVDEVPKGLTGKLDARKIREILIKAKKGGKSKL
#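 Biochemical qHTS of compounds, final roughly 60 µM downward over six points, against 10 nM purified firefly luciferase using Km concentrations of substrates (10 uM D-luciferin, 10 uM ATP) in Tris acetate pH 7.5 buffer; luminescence output.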
# KinaseGlo FLuc: counter-screen: inhibitors of Kinase-Glo firefly luciferase | AID 1379 | Kinase-Glo luciferase, ATP luminescence, 8 min | Potency, µM (doses to about 38.3 µM), actives largely listed as inhibitors | 200,000 compounds, 0.28% hits | Q27757; also: nearly all actives have a fitted effect of over 60% in size
#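 Recombinant Kinase-Glo luciferase, 10 uM ATP (linear range), luciferin; imidazole pH 7.2 / KCl / MgCl2 / Tween / BSA buffer; 8 min RT; luminescence.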
# Hits are given with their value; n = inactive; u = inconclusive; x = no result given; [ ] = another dose, or the depositor's remark. Calls follow the shape of the dose curve; as a rule, active = well fitted curve in the direction sought with a large enough effect; inconclusive = small, poorly fitted or top-dose-only effect, or another doubt; inactive = no such curve, though single readings can be large; an effect the other way counts as inactive or inconclusive.
SMILES,SMN2 splice up,Rab9 promoter act,NPC1 promoter act,FLuc modulator,KinaseGlo FLuc
Cc1ccc(-c2cc(C(=O)N3N=C(C(F)F)CC3(O)C(F)F)c3ccccc3n2)cc1C (configuration not stated),n,n,n,7.6µM,n
O=C(N/N=C\c1ccc2c(c1)OCO2)c1ccc(Cn2cc(Br)c([N+](=O)[O-])n2)o1,x,n,n,6µM,n
CC(C)(C)c1ccc(-c2noc(CCC(N)=O)n2)cc1,n,n,n,6µM,n
Cc1ccc(-c2nc3ccccc3s2)cc1NC(=O)COc1ccccc1,n,x,x,n,x
COc1ccccc1N=Nc1c(O)[nH]c2ccc(Br)cc12,x,n,n,n,x
COc1cc(OC)c(NC(=O)C2=C(C)C(=O)OC23CCCCC3)cc1Cl,n,x,x,n,x
CCOC(=O)c1[nH]c(C)c(C(=O)Nc2ccc(C)c(C)c2)c1C,n,1.41µM,u,n,n
Nc1ccc(C(=O)Nc2cccc(NC(=O)c3ccc(N)cc3)c2)cc1,x,n,n,11µM,x
Cc1ccc(-c2cc(-c3nnc(SCC(=O)N(C)CCC#N)n3N)c3ccccc3n2)cc1,n,n,n,11µM,n
CCSc1ncc(Cl)c(C(=O)Nc2c(C(=O)Nc3ccc(Cl)cc3)oc3ccccc23)n1,n,x,x,n,x
CN(C)c1ccc(C=Nc2ccc(N(C)C)cc2)cc1,n,n,n,8.5µM,n
Cc1ccc2nc(-c3ccncc3)[nH]c2c1,x,u,2.2µM,8.5µM,x
CSc1ccc(C2N=C(c3ccccc3)NO2)cc1 (configuration not stated),x,1.8µM,1.3µM,8.5µM,x
CC1=NN(C(N)=S)C(=O)C1N=Nc1ccc(S(N)(=O)=O)cc1 (configuration not stated),x,n,n,19µM,x
O=C(Nc1ccc2ccccc2n1)c1ccccc1Cl,x,0.56µM,0.71µM,1.3µM,x
CN(C)/C=C(\C#N)C(=O)Nc1ccc(F)c(Cl)c1,x,3.2µM,3.5µM,u,x
CSc1cccc(NC(N)=O)c1,x,n,n,n,x
NC1=NC(=Nc2ccccc2)c2ccccc21,u,n,n,n,n
CN(C)CCCN(C(=O)c1ccc2c(c1)OCCO2)c1nc2ccccc2s1,x,x,x,n,x
OC1(C(O)(c2ccc(-c3ccccc3)cc2)c2ccc(-c3ccccc3)cc2)CCCCC1,n[9.22 µM],x,x,x,n[7.66 µM]
C[C@]12CC[C@H](O)CC1=CC[C@H]1[C@@H]2CC[C@@]2(C)C(N(CCO)CCO)CC[C@@H]12 (some centres not stated),n[9.22 µM],x,x,x,n[7.66 µM]
COc1cccc(OCc2nnc(-c3cccs3)o2)c1,n,n,n,u,n
O=C(Nc1ccccc1)Nc1ccc2snnc2c1,11.2µM,u,u,10.7µM,n
Cc1ccccc1OCC(=O)Nc1cccc(C(=O)O)c1,1.6µM,u,u,0.095µM,n
Cc1nccc(-c2ccc3c(c2)OCO3)n1,n,n,n,n,n
SMILES,SMN2 splice up,Rab9 promoter act,NPC1 promoter act,FLuc modulator,KinaseGlo FLuc
CCc1nc(Nc2ccc(O)cc2)c2oc3ccccc3c2n1,x,n,n,19µM,x
COc1ccc2nc(Nc3ccccc3)sc2c1,11µM,1.6µM,3.5µM,1.5µM,n
Nc1ncncc1-c1ccc(Cl)cc1,x,n,n,n,x
COC(=O)CN1C(=O)CSc2ccc(S(=O)(=O)N3CCOCC3)cc21,x,x,x,n,x
CCc1ccc(NC(=O)c2ccccc2NC(=O)C2CCCO2)cc1 (configuration not stated),13µM,3.5µM,3.5µM,17µM,n
COc1ccc(-n2c(SCC(=O)c3ccccc3)nc3c([nH]c4ccccc43)c2=O)cc1,x,x,x,n,x
O=C(Nc1nc2c(s1)C(=O)CCC2)c1ccccc1,1.6µM,0.71µM,1.1µM,2.7µM,u
CCOc1ccccc1/C=C/c1onc(C)c1S(=O)(=O)N1CCC(C(=O)N2CCCCC2)CC1,x,x,x,n,x
CCOC(=O)c1sc(NC(=O)Nc2ccc(F)cc2)nc1C,1.3µM,1.3µM,1.6µM,1.5µM,n
Cc1cc2sc(NC(=O)c3ccco3)nc2cc1Cl,x,1.1µM,1.4µM,1.3µM,x
NC(=O)C1CCN(c2nc(-c3ccccc3F)cs2)CC1,x,0.32µM,0.79µM,u,x
O=C(Nc1ccc(OCC(=O)N2CCOCC2)cc1)c1cccc(Cl)c1,x,n,n,7.6µM,x
CC(=O)Nc1ccc(S(=O)(=O)N2CCC(N3CCN(Cc4ccc(C)cc4)C(=O)C3=O)CC2)cc1,x,x,x,n,x
Cc1cccc(C(=O)Nc2ccc3nc(SCC(=O)N4CCc5ccccc54)sc3c2)c1,x,x,x,n,x
COCCCNC(=O)C1CCC(Cn2c(=O)c3sccc3n(C)c2=O)CC1 (configuration not stated),x,x,x,n,x
Cc1cc(C)c2c(=O)cc(C(=O)Nc3sc4c(c3C(=O)NCc3cccnc3)CCCC4)oc2c1,n,x,x,n,x
CCOC(=O)c1c(C)[nH]c(C)c1S(=O)(=O)N(C)CC(=O)Nc1ccc(CC)cc1,x,x,x,n,x
O=C(NC1CC1)c1sc2cc([N+](=O)[O-])ccc2c1Cl,n,n,n,u,n
COc1ccc(/C=N/Nc2nonc2N)cc1,n,n,n,u,n
Cc1ccc(-c2nc3scc(CCNS(=O)(=O)c4ccc(C)c(C)c4)n3n2)cc1,x,x,x,n,x
Cc1ccnc(NC(=O)c2ccc(S(=O)(=O)N3CCCCCC3)cc2)c1,x,n,n,8.5µM,x
CC(C)C[C@@H](CC(=O)N[C@H](CC(=O)N[C@@H]1CCNC[C@H]1C(=O)N[C@H](CC(=O)N[C@@H](CCC(=O)O)CC(=O)O)CC(C)C)C(C)C)NC(=O)[C@@H]1CCCC[C@H]1N,n,x,x,x,n
CCOc1ccc(C2C(=O)N(C3CCCCCC3)CC(=O)N2Cc2ccc(F)cc2)cc1OC (configuration not stated),x,x,x,n,x
CCN1CCN(Cc2c(O)ccc3c(=O)c(-c4ccccc4OC)coc23)CC1,n,n,n,n,n
COc1ccc(CCNc2nc3c(-c4cccc(C)c4)nnn3c3ccccc23)cc1OC,n,x,x,n,x
SMILES,SMN2 splice up,Rab9 promoter act,NPC1 promoter act,FLuc modulator,KinaseGlo FLuc
C=CCNc1ncnc2c1cnn2-c1ccc(Cl)cc1,2.8µM,1.1µM,0.89µM,0.85µM,n
Cc1ccc(C=C2C(=O)c3ccccc3C2=O)s1,n,n,n,0.85µM,7.1µM
COC(=O)c1c(-c2ccc(F)cc2)csc1NC(=O)c1ccco1,n,2.2µM,u,7.6µM,n
Cn1c(SCC(=O)N2CCOCC2)nnc1-c1cccc(NC(=O)c2ccccc2)c1,n,n,n,n,n
Cc1ccc(NC(=O)CSc2nc(=O)n(Cc3ccccn3)c3c2CCC3)cc1F,x,x,x,n,x
CN(c1ccc(C(=O)Nc2ccc3c(c2)OCCO3)cc1)S(C)(=O)=O,11µM,1.6µM,2.2µM,7.6µM,n
O=C(Nc1ccc(Oc2ccsc2C(=O)O)cc1)c1ccccc1,x,n,n,24µM,x
CCCNC(=O)/C=C/c1ccc(C(C)C)cc1,u,n,n,17µM,n
Cc1cc(C(=O)COC(=O)c2ccc[nH]c2=O)c(C)n1-c1ccc(F)cc1,5µM,0.35µM,0.56µM,3.4µM,n
Cc1cc(C(=O)N/N=C/c2ccc(C)o2)c2ccccc2n1,n,n,n,n,n

# High-throughput results from PubChem.
